Experimental findings from PubChem BioAssay (Tox21) are described below.

Results filed as inconclusive are left out. Calls of active or inactive are those of the source. The call rests on the fitted dose curve; in most records, active means well fitted cell-killing curve with a large enough effect in the repeat runs; inconclusive means weak or mixed curves, or effect the other way; inactive means no such curve, though single readings can be large or run the other way.
On the % scale 0 is the no-effect control and ±100 the full control effect.

A short description of the assay: qHTS assay to identify small molecule agonists of the RXR signaling pathway - cell viability counter screen (AID 1159529). Further: nearly all actives have a fitted effect of over 50% in size. As to conditions: RXR-alpha-bla HEK293T viability, CellTiter-Glo, 16 h; series mostly up to 76.8 µM. The source says:
National Center for Advancing Translational Sciences [NCATS]
NIH Chemical Genomics Center [NCGC]
U.S. Environmental Protection Agency [EPA]
National Institutes of Environmental Health Sciences [NIEHS]
National Toxicology Program [NTP]
U.S. Food and Drug Administration [FDA]
The Retinoid X receptor (RXR), a nuclear hormone receptor expressed in liver, spleen, placenta, epidermis, central nervous system. These receptors are able to form homo and heterodimers with other nuclear receptors and due to this heterodimerizing ability, RXR functions as master regulators producing diverse physiological effects. Three subtypes of RXR exist; alpha, beta and gamma. Retinoid X receptor alpha (RXR-alpha) has potential roles in metabolic signaling pathways, skin alopecia, dermal cysts, cardiac development, insulin sensitization etc. Therefore screening environmental chemicals on RXR-alpha signaling can be used for the studies focused on such therapeutic applications. For quantification of RXR-alpha ligands signaling, GeneBLAzer RXR alpha-UAS-bla HEK 293T (Life Technologies, Carlsbad, CA) cells containing a beta-lactamase reporter-gene under control of Retinoid X receptor-alpha response element were used to screen Tox21 10K library. The cytotoxicity of the Tox21 compound library against the RXR-alpha HEK 293T cell line was tested in parallel by measuring cell viability using CellTiter-Glo assay (Promega Corporation, Madison, WI) in the same wells.
Tox21 Assay Protocol Summary:
RXR-alpha HEK 293T cells were dispensed at 2,000 cells/6 uL of assay medium containing 2% charcoal-stripped FBS using a Multidrop Combi (ThermoFisher Scientific, Waltham, MA) dispenser. The assay was performed in black wall/clear-bottom 1536-well plates (Greiner Bio-One North America Inc. Monroe, NC). Tetraoctyl ammonium bromide was used as a positive control in the cytotoxicity screen. After the assay plates were incubated at 37 C and 5% CO2 for 5 hr, 23 nL of compounds dissolved in DMSO, positive control or DMSO only were transferred to the assay plate by a Pintool station (Kalypsys, San Diego, CA). The assay plates were incubated at 37 C and 5% CO2 for 16 hr. One uL of LiveBLAzer B/G FRET substrate (Life Technologies) was added using a Flying Reagent Dispenser (FRD) (Aurora Discovery, San Diego, CA) and the plates were incubated at room temperature for 2 hr. Fluorescence intensity (405 nm excitation, 460/530 nm emission) was measured using an Envision plate reader (PerkinElmer, Shelton, CT). For cytotoxicity, 4 uL/well of CellTiter-Glo reagent was added into the assay plates using an FRD. After 30 min incubation at room temperature, the luminescence intensity was measured using a ViewLux plate reader (PerkinElmer).
In general terms: Quantitative high-throughput screening tests each substance at several concentrations.
With `CC(C)(C)NC[C@H](O)COc1cccc2c1CCCC2=O`, the result was inactive.

For the compound `CC(C)C[C@@H]1[C@H](c2ccccc2)OC(=O)N1CCCN1CCCCCC1`, the compound was called inactive.

In the case of `CC1OCCC1=O` (stereo not given), the outcome was inactive. On the same count and under the same terms, then `CC(=O)Nc1ccc(OC(=O)c2ccccc2OC(C)=O)cc1`, with “inactive”; and `CCOc1ccccc1OCC1CNCCO1` (stereo not given), with “inactive”. Regarding `CCCC(=O)Nc1ccc(OCC(O)CNC(C)C)c(C(C)=O)c1` (stereo not given), the compound was classed as inactive.

Take `CC(C)[C@H]1CC[C@H](C)C[C@@H]1O`: the compound was classed as inactive. For `C=CCN1C[C@H](C(=O)N(CCCN(C)C)C(=O)NCC)C[C@@H]2c3cccc4[nH]cc(c34)C[C@H]21`, the call was inactive. For `COC(=O)CCCCC(=O)O`, the call was inactive.

`CCOc1cccc(N)c1`: the outcome was inactive. As to `NCc1ccc(S(N)(=O)=O)cc1`, the compound was called inactive. Still for that read-out and setting: then `NCCOCCN`, with “inactive”; and `COc1c2occc2c(OC)c2c(=O)cc(C)oc12`, with “inactive”; and `CCNC(=O)NCc1cccc(Cl)c1`, with “inactive”. Consider `COc1ccc(CCO)cc1`, for which the compound was called inactive. Same read-out and setting: then `CC(=O)CCc1ccc(OC(C)=O)cc1`, with “inactive”. Regarding `CC(C)NCC(O)c1ccc2ccccc2c1` (stereo not given), the compound was classed as inactive. With `CCO`, the compound was called inactive.

In the case of `OC1OCCOC1O` (stereo not given), the call was inactive. As for `O=C(CN1CCNCC1)NC1CCCCC1`, the outcome was inactive. Turning to `O=S(=O)(O)c1ccc2c(N=Nc3ccc(S(=O)(=O)O)c4ccccc34)c(O)c(S(=O)(=O)O)cc2c1`, the activity change, negative = cytotoxicity is 0.355% [at 6.97 µM] (inactive). For `CC12CCC(C1)C(C)(C)C2O` (stereo not given), the compound was called inactive. In the case of `OCC1CCC(CO)CC1` (stereo not given), the compound was called inactive. For `C=CC(=O)OCC1CCCO1` (stereo not given), the compound was classed as inactive. On to `C=CCOC(=O)CCCCCC`, for which the result was inactive. Consider `C=CC(=O)CCCCC`, for which the compound was classed as inactive. On the same count and under the same terms, then `CCN(CC)CCN`, with “inactive”. `CCCCCCCCCCCCCBr`: the compound was classed as inactive. Still for that read-out and setting: then `C=C(C)c1cccc(C(C)(C)N=C=O)c1`, with “inactive”; and `C=CCCCCCCCC`, with “inactive”; and `Cc1ccc(N)cc1S(=O)(=O)O`, with “inactive”. In the case of `COCCc1ccccn1`, the outcome was inactive. The same measure, in the same setting: next, `O=C[O][Al]([O]C=O)[O]C=O`: “inactive”; `O=C(O)CSCC(=O)NC1CCSC1=O` (stereo not given): “inactive”; `CC(C)COC(=O)c1ccccc1`: “inactive”. With `CCC(=O)CC`, the compound was called inactive. Turning to `CNCCS(=O)(=O)O`, the outcome was inactive.

On to `CCC(C)OC(C)CC` (stereo not given), for which the compound was classed as inactive. Same read-out and setting: next, `c1ccc(-c2nn[nH]n2)cc1`: “inactive”.

In the case of `CC(C)OC(=O)CCC(=O)OC(C)C`, the compound was classed as inactive.
